The results in this text go back to PubChem BioAssay (NCATS).

A number with no mark means an inactive call. Inconclusive results are not listed. Active and inactive are the calls of the source. Unless noted, the call rests on the fitted dose curve; in most records, active means well fitted curve in the direction sought with a large enough effect; inconclusive means small, poorly fitted or top-dose-only effect, or another doubt; inactive means no such curve, though single readings can be large; an effect the other way counts as inactive or inconclusive.

One assay relates to OV90. Briefly: Primary qHTS to identify gynecologic anti-cancer compounds using libraries of approved drugs and bioactive compounds (AID 1345084). Further: on the % scale 0 is the no-effect control and ±100 the full control effect; nearly all actives have a fitted effect of over 55% in size. The note with it: Gynecologic cancer cell panel viability, ATPlite luminescence, 48 h; series mostly up to 57.5 µM. In short, it runs like this: (§1)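 48 h compound exposure at 37 C, 5% CO2; five-point qHTS. ATPlite luminescence readout of cell ATP.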

A further assay relates to PA-1. The assay is described as above. The note with it: Gynecologic cancer cell panel viability, ATPlite luminescence, 48 h; series mostly up to 57.5 µM. In short, it runs like this: as §1
The test system of a further assay is SKOV3. The assay is described as above. The note with it: Gynecologic cancer cell panel viability, ATPlite luminescence, 48 h; series mostly up to 57.5 µM. In short, it runs like this:
as §1

For a further assay, the system named is Tov-21-G. Described as above. To be noted: Gynecologic cancer cell panel viability, ATPlite luminescence, 48 h; series mostly up to 57.5 µM. In short, it runs like this: as §1
A further assay has as its system Tov112D. The assay is described as above. To be noted: Gynecologic cancer cell panel viability, ATPlite luminescence, 48 h; series mostly up to 57.5 µM. The essentials: as §1
The nature of assay [1]: Drug repurposing screens with cells derived from glioblastoma tumor samples (AID 1345199). Further: nearly all actives have a fitted effect of over 40% in size. Further: potency means the concentration at half of the fitted maximal effect. On activity, negative = cell killing: on the % scale 0 is the no-effect control and ±100 the full control effect. To be noted: GBM patient neurospheres viability, ATP luminescence, 48 h. In short, it runs like this: (§2)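 Primary testing used CD133+ neurospheres from four GBM patients, seven concentrations, 48 h exposure and ATP-based viability; confirmation added three slower-growing patient lines.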

In the next assay the test system is astro. The description is as above. The note with it: viability, ATP luminescence, 48 h; series mostly up to 45.9 µM. In short, it runs like this: as §2
For assay [2], the target named is Nuclear receptor subfamily 1 group I member 2 (Rattus norvegicus) (UniProt Q9R1A7). Briefly: qHTS assay for small molecule activators of the rat pregnane X receptor (rPXR) signaling pathway (AID 651751; call rule not given here; further: 0% is about no effect). To be noted: rPXR reporter cells, luciferase (One-Glo), 24 h.
Nuclear receptor subfamily 1 group I member 2 (Rattus norvegicus), sequence (Q9R1A7 whole entry, looked up): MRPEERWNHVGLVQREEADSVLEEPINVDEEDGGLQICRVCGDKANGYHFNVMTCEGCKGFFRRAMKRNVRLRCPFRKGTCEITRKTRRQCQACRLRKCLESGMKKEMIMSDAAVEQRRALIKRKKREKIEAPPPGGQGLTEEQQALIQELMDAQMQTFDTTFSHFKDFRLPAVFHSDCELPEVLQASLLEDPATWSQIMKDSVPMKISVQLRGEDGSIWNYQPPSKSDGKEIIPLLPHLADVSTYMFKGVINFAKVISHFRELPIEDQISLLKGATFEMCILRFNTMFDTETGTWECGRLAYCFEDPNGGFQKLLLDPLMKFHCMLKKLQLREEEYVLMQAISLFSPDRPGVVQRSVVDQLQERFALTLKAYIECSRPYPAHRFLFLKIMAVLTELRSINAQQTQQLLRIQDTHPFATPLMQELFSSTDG
The mark [3] stands for this setting: at 45.9 µM (top of the series), tumour line B.
Setting [4] is: at 45.9 µM (top of the series), tumour line D.
Where [5] appears, read: at 46.1 µM (top of the series), tumour line C.
Setting [6] is: at 46 µM (top of the series), tumour line A.
[7] abbreviates: at 20 µM (top of the series), tumour line C.
[8] abbreviates: at 21.2 µM (top of the series), tumour line B.
[9] abbreviates: at 21.2 µM (top of the series), tumour line D.
The mark [10] stands for this setting: at 21.3 µM (top of the series), tumour line A.

On to `C[C@]12CCC(=O)C=C1CC[C@@H]1[C@@H]2CC[C@@]2(C)[C@H]1CC[C@]2(O)C(=O)CO`, for which the Potency entry with OV90, in the assay on PA-1, in the assay on SKOV3, in the assay on Tov-21-G, with Tov112D and in the assay with astro was “inactive” in each case. For the same compound, the values for the activity, negative = cell killing in assay [1] (setting [3]), in assay [1] (setting [4]) and in assay [1] (setting [5]) were -14.7%, 0.984% and -72.8%, respectively.
Take `CCN(CC)CCNC(=O)c1ccc(NC(C)=O)cc1`: the Potency result in the assay with OV90, in the assay with PA-1, in the assay with SKOV3, in the assay on Tov-21-G, in the assay on Tov112D and with astro was “inactive” in each case. For the same compound, the activity, negative = cell killing in assay [1] (setting [3]) is -5.4%; in assay [1] (setting [4]), 7.82%; in assay [1] (setting [6]), 7.67%; in assay [1] (setting [5]), -13.9%.
Turning to `CC(=O)[C@@]1(O)CC[C@H]2[C@@H]3CCC4=CC(=O)CC[C@]4(C)[C@H]3CC[C@@]21C`, the Potency result in the assay on OV90, in the assay on PA-1, in the assay on SKOV3, in the assay on Tov-21-G, in the assay on Tov112D and in the assay with astro was “inactive” throughout. The activity, negative = cell killing in assay [1] (setting [3]) was -19.9%; in assay [1] (setting [4]), -29.7%; in assay [1] (setting [5]) it was -20.5%.
As to `C#CCN(C)CCCOc1ccc(Cl)cc1Cl`, the Potency entry in the assay on OV90, in the assay with PA-1, in the assay with SKOV3, in the assay with Tov-21-G, in the assay on Tov112D and in the assay on astro was “inactive” each time. The activity, negative = cell killing in assay [1] (setting [3]) was -0.374%; in assay [1] (setting [4]) it was -15.7%; in assay [1] (setting [6]), -39.4%; in assay [1] (setting [5]) it was -14.2%.
As to `NC(Cc1ccc(Cl)cc1)C(=O)O` (centres undefined), the activity change, negative = cytotoxicity with OV90 was -16.1% [at 0.462 µM]; in the assay on PA-1, -4.76% [at 0.462 µM]; with SKOV3, 0.0141% [at 0.462 µM]; with Tov-21-G, 11.9% [at 0.462 µM]; in the assay with Tov112D it was 2.14% [at 0.462 µM]. The activity, negative = cell killing in assay [1] (setting [3]) was -4.29%; in assay [1] (setting [4]), -0.449%; in assay [1] (setting [6]), -31.7%; in assay [1] (setting [5]), 0.887%. Moreover, the Potency entry in the assay on astro was “inactive”.
`CCN(CC)CCNC(=O)c1cc(S(C)(=O)=O)ccc1OC`: the Potency entry in the assay with OV90, in the assay with PA-1, in the assay with SKOV3, with Tov-21-G, in the assay with Tov112D and with astro was “inactive” in each case. Further, the activity, negative = cell killing was -10.9% in assay [1] (setting [7]), -7.73% in assay [1] (setting [8]) and -4.2% in assay [1] (setting [9]).
On to `CCCN1C[C@H](CSC)C[C@@H]2c3cccc4[nH]cc(c34)C[C@H]21`, for which the Potency result in the assay with OV90, in the assay on PA-1, in the assay on SKOV3, with Tov-21-G, with Tov112D and with astro was “inactive” throughout. The activity, negative = cell killing in assay [1] (setting [3]) was -27.2%; in assay [1] (setting [5]), 15.8%. Besides, the Potency in assay [1] (tumour line A) was 7.94 µM (active).
Regarding `FC(F)(F)c1ccccc1-n1ccnc1`, the Potency entry with OV90, in the assay on PA-1, with SKOV3, with Tov-21-G, in the assay on Tov112D and in the assay with astro was “inactive” throughout. In addition, the activity, negative = cell killing in assay [1] (setting [3]) was -13.1%; in assay [1] (setting [4]), -9.1%; in assay [1] (setting [6]), -27.4%; in assay [1] (setting [5]), -16.7%.
For `CC(C)NNC(=O)c1ccncc1`, the Potency result with OV90, in the assay with PA-1, with SKOV3, in the assay on Tov-21-G, in the assay on Tov112D and with astro was “inactive” each time. In addition, the activity, negative = cell killing in assay [1] (setting [3]) was -11.9%; in assay [1] (setting [4]), -16.2%; in assay [1] (setting [5]) it was -23.6%.
`CC[N+](C)(C)c1cccc(O)c1`: the Potency result in the assay on OV90, in the assay on PA-1, in the assay with SKOV3, with Tov-21-G, in the assay with Tov112D and in the assay with astro was “inactive” each time. For the same compound, the activity, negative = cell killing in assay [1] (setting [7]) was -0.675%; in assay [1] (setting [8]) it was -16.9%; in assay [1] (setting [9]), -14.7%; in assay [1] (setting [10]), -22.7%.
Regarding `CO[C@@]1(NC(=O)CSCC#N)C(=O)N2C(C(=O)O)=C(CSc3nnnn3C)CS[C@@H]21`, the Potency entry with OV90, with PA-1, with SKOV3, with Tov-21-G, with Tov112D and in the assay with astro was “inactive” throughout. Moreover, the activity, negative = cell killing in assay [1] (setting [3]) is -13.1%; in assay [1] (setting [4]), -14.3%; in assay [1] (setting [6]) it was -28.8%.
In the case of `Cc1ccc(S(=O)(=O)NC(=O)NN2CCCCCC2)cc1`, the Potency entry in the assay with OV90, with PA-1, in the assay on SKOV3, in the assay on Tov-21-G, in the assay with Tov112D and in the assay on astro was “inactive” each time. For the same compound, the activity, negative = cell killing was 5.62% in assay [1] (setting [3]), 15.6% in assay [1] (setting [4]), -3.14% in assay [1] (setting [6]) and -5.87% in assay [1] (setting [5]). Further, the max response in assay [2] was 0.57%.
For `CC(=O)Oc1cc(C(C)C)c(OCCN(C)C)cc1C`, the Potency entry in the assay on OV90, in the assay on PA-1, in the assay with SKOV3, in the assay on Tov-21-G, with Tov112D and with astro was “inactive” each time. Further, the activity, negative = cell killing is -2.72% in assay [1] (setting [7]), -4.22% in assay [1] (setting [8]), -2.65% in assay [1] (setting [9]) and -22.5% in assay [1] (setting [10]).
For `NC(=O)c1ncn([C@@H]2O[C@H](CO)[C@@H](O)[C@H]2O)c1O`, the Potency entry in the assay with OV90, with PA-1, with SKOV3, in the assay on Tov-21-G, in the assay with Tov112D and in the assay with astro was “inactive” each time. Besides, the activity, negative = cell killing in assay [1] (setting [3]) was -12.1%; in assay [1] (setting [4]), 11.4%; in assay [1] (setting [6]) it was -0.128%; in assay [1] (setting [5]), -22.4%.
`CCCN(CCC)C(=O)C(CCC(=O)O)NC(=O)c1ccccc1` (centres undefined): the Potency entry in the assay with OV90, in the assay on PA-1, in the assay with SKOV3, with Tov-21-G, with Tov112D and in the assay on astro was “inactive” throughout. The activity, negative = cell killing in assay [1] (setting [3]) is 1.78%; in assay [1] (setting [4]) it was -1.59%; in assay [1] (setting [6]) it was -28.4%; in assay [1] (setting [5]), -13.4%.
Take `CN=C(NC#N)NCCSCc1nc[nH]c1C`: the Potency entry with OV90, in the assay with PA-1, in the assay with SKOV3, in the assay on Tov-21-G and in the assay with Tov112D was “inactive” in each case. The activity, negative = cell killing in assay [1] (setting [3]) was -8.34%; in assay [1] (setting [4]), -15.2%; in assay [1] (setting [6]), -11.7%; in assay [1] (setting [5]) it was -4.17%. In addition, in assay [2], the max response was 5.73%.
Take `CSc1ccc(C(=O)c2[nH]c(=O)[nH]c2C)cc1`: the Potency result in the assay with OV90, in the assay on PA-1, with SKOV3, in the assay on Tov-21-G, in the assay on Tov112D and in the assay with astro was “inactive” in each case. Moreover, the figures for the activity, negative = cell killing in assay [1] (setting [3]), in assay [1] (setting [4]) and in assay [1] (setting [5]) were -10.8%, -20.6% and -21.1%, respectively.
